Drawing on PubChem BioAssay (EPA / NIEHS), this text covers AC50 and outcome for 3 compounds.

Read-out in experiment [1]: Macrophage colony-stimulating factor (MCSF), CSF1 (gene 1435)
The experiment in a line: BSK_hDFCGF_MCSF: BioMAP Diversity Plus: hDFCGF Assay for Macrophage colony-stimulating factor (MCSF) Biomarker Activity (AID 2283060). The note with it: primary human foreskin fibroblasts; actives raise or lower the signal. Put shortly:
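Human foreskin primary fibroblasts were treated with test chemical for 24 h, and M-CSF was then measured by ELISA. Data were fitted bidirectionally against DMSO as the negative control and activity baseline.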

The nature of experiment [2]: BSK_hDFCGF_SRB: Viability Assessment in the BioMAP Diversity Plus: hDFCGF Assay (AID 2283061).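 Further: cells exposed to compound for 24 h before the read.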 The note with it: primary human foreskin fibroblasts. An outline of the steps:
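Human foreskin primary fibroblasts were treated with compound and assessed 24 h after dosing. Total protein was measured by sulforhodamine B staining (0.1% SRB after 10% TCA fixation, 560 nm read) as a cytotoxicity marker, with bidirectional fitting against DMSO baseline.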

Read-out in experiment [3]: TIMP metallopeptidase inhibitor 1 (TIMP1), TIMP1 (gene 7076)
The experiment in a line: BSK_hDFCGF_TIMP1: BioMAP Diversity Plus: hDFCGF Assay for TIMP metallopeptidase inhibitor 1 (TIMP1) Biomarker Activity (AID 2283062). The note with it: primary human foreskin fibroblasts; actives raise or lower the signal. An outline of the steps: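 Primary human foreskin fibroblasts in the hDFCGF system were dosed with compound for 24 h, then TIMP-1 was measured by ELISA. Activity was fitted bidirectionally relative to DMSO control; parallel SRB staining assessed cytotoxicity.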

Read-out in experiment [4]: Monokine induced gamma interferon (MIG), CXCL9 (gene 4283)
The experiment in a line: BSK_hDFCGF_MIG: BioMAP Diversity Plus: hDFCGF Assay for Monokine induced gamma interferon (MIG) Biomarker Activity (AID 2283063). The note with it: primary human foreskin fibroblasts; actives raise or lower the signal. An outline of the steps: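 ELISA read-out of MIG from primary human dermal fibroblasts 24 h post-dosing. Gain or loss of signal fitted bidirectionally, DMSO as baseline.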

Read-out in experiment [5]: Matrix Metallopeptidase 1 (MMP1), MMP1 (gene 4312)
The experiment in a line: BSK_hDFCGF_MMP1: BioMAP Diversity Plus: hDFCGF Assay for Matrix Metallopeptidase 1 (MMP1) Biomarker Activity (AID 2283064). To be noted: primary human foreskin fibroblasts; actives raise or lower the signal. An outline of the steps:
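hDFCGF primary fibroblasts (human foreskin); chemical added; 24 h; MMP1 by ELISA; bidirectional fit vs DMSO.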

Read-out in experiment [6]: Plasminogen activator inhibitor-1 (PAI1), SERPINE1 (gene 5054)
The experiment in a line: BSK_hDFCGF_PAI1: BioMAP Diversity Plus: hDFCGF Assay for Plasminogen activator inhibitor-1 (PAI1) Biomarker Activity (AID 2283066). The note with it: primary human foreskin fibroblasts; actives raise or lower the signal. Put shortly:
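PAI-1 levels, determined by ELISA, served as the endpoint in human foreskin fibroblast cultures exposed to compound for 24 h, with DMSO as baseline.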

Read-out in experiment [7]: Intercellular Adhesion Molecule 1 (ICAM1), ICAM1 (gene 3383)
The experiment in a line: BSK_KF3CT_ICAM1: BioMAP Diversity Plus: KF3CT Assay for Intercellular Adhesion Molecule 1 (ICAM1) Biomarker Activity (AID 2283067). To be noted: primary human keratinocytes with fibroblasts; actives raise or lower the signal. An outline of the steps: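 Human keratinocyte plus foreskin fibroblast primary co-culture was exposed to chemical for 24 h. ICAM-1 was then quantified by ELISA, and the data were fit bidirectionally against DMSO as the negative control and baseline.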

Read-out in experiment [8]: Interferon-gamma inducible Protein 10 (IP10), CXCL10 (gene 3627)
The experiment in a line: BSK_KF3CT_IP10: BioMAP Diversity Plus: KF3CT Assay for Interferon-gamma inducible Protein 10 (IP10) Biomarker Activity (AID 2283068). To be noted: primary human keratinocytes with fibroblasts; actives raise or lower the signal. Put shortly: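 ELISA read-out of IP-10 after 24 h chemical dosing of human skin primary co-culture (keratinocytes, foreskin fibroblasts). Gain or loss of signal relative to DMSO, bidirectional curve fit.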

Experiment [9] is described as follows: BSK_KF3CT_SRB: Viability Assessment in the BioMAP Diversity Plus: KF3CT Assay (AID 2283069).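 Further: fitted for both signal gain and loss against DMSO baseline.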 To be noted: primary human keratinocytes with fibroblasts. An outline of the steps:
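Keratinocytes co-cultured with foreskin fibroblasts (human primary); chemical added, 24 h; fix 10% TCA, stain 0.1% SRB, A560. Bidirectional fit vs DMSO.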

Read-out in experiment [10]: Interleukin-1 alpha (IL1a), IL1A (gene 3552)
The experiment in a line: BSK_KF3CT_IL1a: BioMAP Diversity Plus: KF3CT Assay for Interleukin-1 alpha (IL1a) Biomarker Activity (AID 2283070). The note with it: primary human keratinocytes with fibroblasts; actives raise or lower the signal. Put shortly:
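Chemicals were dosed onto co-cultured human keratinocytes and foreskin fibroblasts, IL-1a was quantified by ELISA at 24 h, and activity was fitted in both directions relative to DMSO controls.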

Read-out in experiment [11]: TIMP metallopeptidase inhibitor 2 (TIMP2), TIMP2 (gene 7077)
The experiment is described as follows: BSK_KF3CT_TIMP2: BioMAP Diversity Plus: KF3CT Assay for TIMP metallopeptidase inhibitor 2 (TIMP2) Biomarker Activity (AID 2283071). The note with it: primary human keratinocytes with fibroblasts; actives raise or lower the signal. An outline of the steps:
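Keratinocyte–fibroblast co-culture, 24 h exposure; TIMP-2 ELISA, DMSO-normalised bidirectional fit. Parallel SRB (0.1%, TCA-fixed, 560 nm) total-protein staining gauges cytotoxicity.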

Read-out in experiment [12]: Transforming growth factor beta 1 (TGFb1), TGFB1 (gene 7040)
The experiment in a line: BSK_KF3CT_TGFb1: BioMAP Diversity Plus: KF3CT Assay for Transforming growth factor beta 1 (TGFb1) Biomarker Activity (AID 2283072). The note with it: primary human keratinocytes with fibroblasts; actives raise or lower the signal. An outline of the steps: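 Signal changes in either direction, relative to DMSO, define activity here. TGF-b1 is read by ELISA from a human keratinocyte-fibroblast co-culture 24 h post-dose.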

Read-out in experiment [13]: C-C motif chemokine 2 (Homo sapiens) (UniProt P13500)
The experiment in a line: BSK_KF3CT_MCP1: BioMAP Diversity Plus: KF3CT Assay for Monocyte Chemoattractant Protein 1 (MCP1/CCL2) Biomarker Activity (AID 2283073). To be noted: primary human keratinocytes with fibroblasts; actives raise or lower the signal. An outline of the steps:
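Human keratinocyte plus foreskin fibroblast primary co-culture exposed to chemical for 24 h. MCP-1 levels measured by ELISA. Bidirectional curve fitting relative to DMSO negative control as baseline.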

Read-out in experiment [14]: Matrix Metallopeptidase 9 (MMP9), MMP9 (gene 4318)
The experiment is described as follows: BSK_KF3CT_MMP9: BioMAP Diversity Plus: KF3CT Assay for Matrix Metallopeptidase 9 (MMP9) Biomarker Activity (AID 2283074).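 On AC50: MMP9 protein level quantified by ELISA in the co-culture.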 The note with it: primary human keratinocytes with fibroblasts; actives raise or lower the signal. Put shortly:
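Human keratinocyte/foreskin fibroblast co-culture; compound added; 24 h; MMP-9 by ELISA; bidirectional fit vs DMSO baseline.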

Read-out in experiment [15]: urokinase plasminogen activator (uPA), PLAU (gene 5328)
The experiment is described as follows: BSK_KF3CT_uPA: BioMAP Diversity Plus: KF3CT Assay for urokinase plasminogen activator (uPA) Biomarker Activity (AID 2283075). The note with it: primary human keratinocytes with fibroblasts; actives raise or lower the signal. An outline of the steps:
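ELISA readout of uPA, analyzed for signal gain or loss relative to DMSO, from a human primary keratinocyte–foreskin fibroblast co-culture measured 24 h after chemical treatment.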

Read-out in a further experiment: CD40, CD40 (gene 958)
The experiment in a line: BSK_LPS_CD40: BioMAP Diversity Plus: LPS Assay for CD40 Biomarker Activity (AID 2283076). To be noted: primary human HUVEC with PBMC; actives raise or lower the signal. An outline of the steps:
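Primary human umbilical vein endothelial cells co-cultured with peripheral blood mononuclear cells, LPS-stimulated, were dosed with chemical and read 24 h later. CD40 levels were measured by ELISA and fitted bidirectionally against DMSO as negative control and baseline.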

Read-out in experiment [16]: E-selectin (Homo sapiens) (UniProt P16581)
The experiment is described as follows: BSK_LPS_Eselectin: BioMAP Diversity Plus: LPS Assay for Eselectin Biomarker Activity (AID 2283077). The note with it: primary human HUVEC with PBMC; actives raise or lower the signal. An outline of the steps:
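Human umbilical vein endothelial cells co-cultured with peripheral blood mononuclear cells under LPS stimulation; E-selectin measured by ELISA 24 h after chemical dosing. Activity fitted bidirectionally against DMSO as negative control and baseline.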

Read-out in experiment [17]: Interleukin-8 (IL8), CXCL8 (gene 3576)
The experiment in a line: BSK_LPS_IL8: BioMAP Diversity Plus: LPS Assay for Interleukin-8 (IL8) Biomarker Activity (AID 2283078). To be noted: primary human HUVEC with PBMC; actives raise or lower the signal. Put shortly:
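Human umbilical vein endothelial cells co-cultured with PBMC were stimulated with LPS; IL-8 levels were measured by ELISA 24 h after chemical dosing. Activity was fitted bidirectionally against DMSO as negative control and baseline.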

Experiment [18] is described as follows: BSK_LPS_SRB: Viability Assessment in the BioMAP Diversity Plus: LPS Assay (AID 2283079).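 Further: total protein by sulforhodamine B absorbance as a cytotoxicity measure; measured one day after compound addition; fitted in both directions against DMSO so loss or gain of signal counts.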 To be noted: primary human HUVEC with PBMC. Put shortly:
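Human umbilical vein endothelial cells co-cultured with PBMC (LPS system) were dosed for 24 h. Total protein was stained with 0.1% sulforhodamine B after 10% TCA fixation, read at 560 nm, and fitted bidirectionally against DMSO baseline.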

Read-out in experiment [19]: Vascular cell adhesion molecule 1 (VCAM1), VCAM1 (gene 7412)
The experiment in a line: BSK_hDFCGF_VCAM1: BioMAP Diversity Plus: hDFCGF Assay for Vascular cell adhesion molecule 1 (VCAM1) Biomarker Activity (AID 2283065).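 On AC50: VCAM-1 protein level quantified by ELISA after 24 h chemical exposure.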 To be noted: primary human foreskin fibroblasts; actives raise or lower the signal. Put shortly: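 Primary human foreskin fibroblasts (hDFCGF system) were dosed with chemical and VCAM-1 was measured by ELISA 24 h later. Bidirectional curve fitting used DMSO as negative control and activity baseline.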

Calls of active or inactive are those of the source. How the source made its calls: active means hit-call score of the fitted dose curve at least 0.9, where 1 is the maximum; inactive means score below 0.9.

Sequence of E-selectin (Homo sapiens) (P16581 whole entry, looked up): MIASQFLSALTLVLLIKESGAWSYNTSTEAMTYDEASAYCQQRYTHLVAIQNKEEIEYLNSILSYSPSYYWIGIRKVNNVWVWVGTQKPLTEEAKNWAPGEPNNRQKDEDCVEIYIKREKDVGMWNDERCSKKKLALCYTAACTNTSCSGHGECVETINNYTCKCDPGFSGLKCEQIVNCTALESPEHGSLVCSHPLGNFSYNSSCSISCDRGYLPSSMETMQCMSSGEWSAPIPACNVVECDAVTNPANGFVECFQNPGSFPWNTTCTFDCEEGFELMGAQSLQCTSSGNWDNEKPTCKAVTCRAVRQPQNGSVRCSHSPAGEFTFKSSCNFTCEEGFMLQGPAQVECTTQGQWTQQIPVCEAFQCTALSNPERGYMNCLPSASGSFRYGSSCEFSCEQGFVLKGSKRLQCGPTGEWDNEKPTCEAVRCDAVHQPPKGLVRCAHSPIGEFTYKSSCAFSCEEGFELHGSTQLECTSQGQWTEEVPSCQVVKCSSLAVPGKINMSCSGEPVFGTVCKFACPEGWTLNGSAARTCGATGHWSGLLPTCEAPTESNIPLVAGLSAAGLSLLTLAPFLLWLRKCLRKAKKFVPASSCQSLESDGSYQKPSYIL

By AC50 is commonly meant the concentration giving half of the maximal activity seen. Take `N#Cc1c(-c2ccc(Cl)cc2)[nH]c(C(F)(F)F)c1Br`: the AC50 was 0.0566 µM (active) in experiment [1]; 3.97 µM (active) in [2]; 6.18 µM (active) in experiment [3]; 20 µM (active) in [4]; 0.39 µM (active) in [6]; 8 µM (active) in [8]. The AC50 in experiment [12] is 0.186 µM (active); in experiment [13], 0.0621 µM (active); in experiment [14] it was 3.97 µM (active); with CD40, CD40 (gene 958), 4.05 µM (active); in experiment [17], 4.18 µM (active); in experiment [18], 3.97 µM (active). Further, the result in [5], in [7], in experiment [9], in experiment [10], in experiment [11] and in experiment [15] was inactive. The outcome in experiment [16] was inactive.

In the case of `O=[N+]([O-])c1ccc(Cl)c(Cl)c1`, the result in [1], in experiment [2], in experiment [3], in [4], in [5] and in experiment [19] was inactive. For the same compound, the outcome in experiment [6], in experiment [7], in experiment [8], in experiment [9], in [10] and in experiment [11] was inactive. Besides, the outcome in experiment [12] was “inactive”; in experiment [13], “inactive”; in experiment [14], “inactive”; in experiment [15], “inactive”; with CD40, CD40 (gene 958), “inactive”; in experiment [16], “inactive”. The outcome in [17] and in [18] was inactive.

With `c1ccc2c(c1)Nc1ccccc1S2`, the AC50 was 9.32 µM (active) in experiment [1], 20 µM (active) in experiment [19], 29.4 µM (active) in experiment [6] and 27.3 µM (active) in [11]. The outcome in experiment [2], in [3], in experiment [4], in experiment [5], in experiment [7] and in [8] was inactive. Moreover, the outcome in [9] was “inactive”; in [10], “inactive”; in experiment [12], “inactive”; in experiment [13], “inactive”; in experiment [14], “inactive”; with CD40, CD40 (gene 958), “inactive”. Moreover, the outcome in [16], in experiment [17] and in [18] was inactive.
